Experimental findings from PubChem BioAssay (NCATS) are described below.

Results filed as inconclusive are left out. A call without a number means that no potency is given here. Active and inactive are the calls of the source. Calls follow the shape of the dose curve; as a rule, active = well fitted inhibition curve with a large enough effect; inconclusive = small, poorly fitted or top-dose-only effect; inactive = no such curve, though single readings can be large or run the other way.
Potency is read from the fitted curve at half-maximal effect.

The nature of this assay: Primary qHTS for small molecule stabilizers of the endoplasmic reticulum resident proteome: Secreted ER Calcium Modulated Protein (SERCaMP) assay (AID 1508630). As to conditions: SH-SY5Y GLuc-SERCaMP (Gaussia luciferase released on ER calcium loss) secretion, thapsigargin, luminescence; series mostly up to 38.4 µM. An excerpt: Assay Provider: Brandon K. Harvey Ph.D.
National Institute on Drug Abuse, National Institutes of Health, Baltimore, MD
Endoplasmic reticulum (ER) dysregulation is associated with human pathologies including neurodegenerative, cardiovascular, muscular, and diabetic conditions. Maintenance of ER calcium is critical for functions of the ER and its depletion can lead to loss of ER resident proteins, in a process termed exodosis. Therapeutic compounds capable of attenuating the redistribution of ER proteins under pathological conditions may slow or stop disease progression. To identify such compounds, we performed a quantitative high-throughput screen (qHTS) using the SERCaMP assay, which monitors secretion of ER resident proteins triggered by calcium depletion.
SERCaMP was initially developed as a reporter of ER calcium homeostasis using a Gaussia luciferase with a modified signal peptide and carboxy-terminus (GLuc-SERCaMP), modifications that confer secretion of the reporter in response to ER calcium depletion (Henderson et al., 2014). The assay was used to screen 9,501 compounds, including a collection of drugs approved by the FDA (US), EMA (EU), NHI (Japan), and HC (Canada) regulatory agencies (Huang et al., 2011). Since the SERCaMP reporter reflects the exodosis phenomenon (Trychta et al., 2018a), compounds identified in the screen have the potential to prevent exodosis by different mechanisms such as stabilizing ER calcium or augmenting ERS retrieval.
1. Henderson, M.J., Wires, E.S., Trychta, K.A., Richie, C.T., and Harvey, B.K. (2014). SERCaMP: a carboxy-terminal protein modification that enables monitoring of ER calcium homeostasis. Mol Biol Cell 25, 2828-2839.
2. Huang, R., Southall, N., Wang, Y., Yasgar, A., Shinn, P., Jadhav, A., Nguyen, D.T., and Austin, C.P. (2011). The NCGC pharmaceutical collection: a comprehensive resource of clinically approved drugs enabling repurposing and chemical genomics. Sci Transl Med 3, 80ps16.
3. Trychta, K.A., Back, S., Henderson, M.J., and Harvey, B.K. (2018a). KDEL Receptors Are Differentially Regulated to Maintain the ER Proteome under Calcium Deficiency. Cell Rep 25, 1829-1840 e1826.
SEQUENCE No. (1, 2, 3, etc.); […] (e.g., Cells, Incubation, Reagent, etc.); VALUE and DESCRIPTION.
1; Reagent; 5 uL; 1000 SH-SY5Y cells per wells
3; Compound; 23 nL; Control inhibitor / compound library
5; Reagent; 100 nM; Thapsigargin
7; Reagent; 1 uL; 0.5x coelenterazine
8; Detection; Luminescence; ViewLux imaging system
NOTES (numbers refer to sequence above)
1; SH-SY5Y human neuroblastoma cells stably expressing GLuc-SERCaMP (SH-SY5Y-GLuc-ASARTDL) cells were seeded in 1,536 well white tissue culture treated plates (Corning, Cat# 7464) in DMEM-high glucose-sodium pyruvate (ThermoFisher Scientific, Cat #10569) supplemented with 10% bovine growth serum (Hyclone), 10 U/ml penicillin (Gibco), 10 ug/ml streptomycin (Gibco), and 20 mM HEPES.
2; Assay plates were incubated for 5 hour at 37C in a humidified incubator containing 5% CO2.
3; qHTS libraries (23 nl, final concentrations of 1.53 uM, 7.67 uM, 38.3 uM) or controls (neutral control: DMSO, positive control: dantrolene) were added using a Kalypsis pin-tool Robotic System equipped with 1536 pinheads.
4; Cells were then incubated for 16 hours at 37C, 5% CO2.
5; Thapsigargin was added at 100 nM to deplete ER calcium stores.
6; Cells were incubated for 4 hour (37 °C, 5% CO2)
7; Gaussia luciferase in the medium was measured by adding 1 ul of 0.5x coelenterazine (final concentration 0.07x) prepared in Gaussia Luciferase Glow Assay Buffer (Pierce), without addition of the Cell Lysis Buffer Reagent.
8; Luminescence was measured using a ViewLux […] CCD imaging system (Perkin Elmer) equipped with clear filters. […] The same controls were also used for the calculation of the Z' factor, a measure of assay quality control, as previously described (Zhang et al., 1999). […]
For orientation: In qHTS, concentration-response curves come from the screen itself.
Regarding `C[C@@H]1CCO[C@H]2Cn3cc(C(=O)NCc4ccc(F)cc4F)c(=O)c(O)c3C(=O)N12`, the Potency entry was “inactive”.
Turning to `Cc1nn(Cc2ccccc2Cl)c(C)c1CN(C)CC(O)COc1ccc(Cl)cc1` (stereo not given), the Potency result is “inactive”.
For the compound `N#Cc1ccc(Oc2ccc3c(c2)COB3O)cc1`, the Potency entry is “inactive”.
Under `C[C@@H]1[C@H](O)[C@@H](C)C=CC=CC=CC=CC=CC=CC=C[C@H](O[C@@H]2O[C@H](C)[C@H](O)[C@H](N)[C@@H]2O)C[C@@H]2O[C@](O)(C[C@@H](O)C[C@@H](O)[C@H](O)CC[C@@H](O)C[C@@H](O)CC(=O)O[C@H]1C)C[C@H](O)[C@@H]2C(=O)O` stands “inactive”.
In the case of `CCN1C[C@H](C)n2c(c(O)c3c(=O)n(Cc4ccc(F)c(Cl)c4)nc(C(=O)NC)c32)C1=O` it was “inactive”; in that of `Nc1ccc(-c2ccc3ncc4ccc(=O)n(-c5cccc(C(F)(F)F)c5)c4c3c2)cn1`, “inactive”; in that of `C[C@@]1(C(=O)Nc2ccc(F)nc2)CCCN1c1nc(Nc2cc(C3CC3)[nH]n2)c2cccn2n1`, “inactive”.
In the case of `Cc1ccc(NC(=O)c2cccc(N(C)C)c2)cc1NC(=O)c1ccc(O)cc1`, the Potency result is “inactive”.
Take `CN1CCC(COc2cnc(-c3cccc(Cn4nc(-c5cccc(C#N)c5)ccc4=O)c3)nc2)CC1`: the Potency entry is “inactive”.
In the case of `CN1N=C(N)c2cn([C@@H]3O[C@H](COP(=O)(O)O)[C@@H](O)[C@@H]3O)c3ncnc1c23`, the Potency result was “inactive”.
In the case of `N#CC(=C1Nc2ccccc2S1)c1ccnc(OCc2ccc(CN3CCOCC3)cc2)n1` it was 1.49 µM (active); in that of `CN1CCN(c2cccc(Nc3nc4c(-c5ccc(S(C)(=O)=O)cc5)cccn4n3)c2)CC1`, “inactive”.
`CN(C)CCN(Cc1ccc(Cl)cc1)c1ccccn1`: the Potency entry is “inactive”.
Under `O[C@@H](COc1cccc2ncccc12)CN1CCN(C2c3ccccc3[C@@H]3[C@H](c4ccccc42)C3(F)F)CC1` (stereo not given in full) stands “inactive”; under `CCC(=O)N1CCN(c2ccc(-n3c(=O)ccc4cnc5ccc(-c6cnc7ccccc7c6)cc5c43)cc2C(F)(F)F)CC1`, “inactive”.
`O=S(=O)(O)c1ccc2cc(N=Nc3cc(S(=O)(=O)O)c4cccnc4c3O)ccc2c1`: the Potency entry was “inactive”.
With `NCC1CCC(C(=O)O)CC1` (stereo not given), the Potency entry was “inactive”.
Take `O=C(Nc1cccc(C(F)(F)F)c1)Nc1cc(S(=O)(=O)NC2CC2)ccc1-c1ccsc1`: the Potency result was “inactive”.
Under `COc1ccc(CCC(=O)Nc2nc3ccc(Cl)cc3s2)cc1OC` stands “inactive”; under `CCCCn1c(=O)n(Cc2ccccc2F)c(=O)c2[nH]c(Cc3ccc(NC(C)=O)cc3)nc21`, “inactive”; under `Clc1ccc(COC(Cn2ccnc2)c2ccc(Cl)cc2Cl)c(Cl)c1` (stereo not given), “inactive”.
Take `CN(C)CCOc1ccc(C(=C(CCCl)c2ccccc2)c2ccccc2)cc1`: the Potency entry is “inactive”.
`COc1cc(F)c(C(C)C)cc1-c1ccc(C(F)(F)F)cc1CN1C(=O)O[C@H](c2cc(C(F)(F)F)cc(C(F)(F)F)c2)[C@@H]1C`: the Potency entry was “inactive”.
On to `O=C(Nc1ccccc1)Nc1ccc(-c2ccc(C(=O)[C@H]3CCC[C@H]3C(=O)O)cc2)cc1`, for which the Potency entry is “inactive”.
Turning to `CC[C@]1(O)C[C@H]2CN(CCC3=c4ccccc4=N[C]3[C@@](C(=O)OC)(c3cc4c(cc3OC)N(C)[C@H]3[C@@](O)(C(N)=O)[C@H](O)[C@]5(CC)C=CCN6CC[C@]43[C@@H]65)C2)C1`, the Potency result was “inactive”.
For the compound `CCOC(=O)c1c(CSc2ccccc2)n(C)c2cc(Br)c(O)c(CN(C)C)c12`, the Potency result is “inactive”.
Under `O=c1cc(-c2ccc(O)c(O)c2)oc2cc(O)cc(O)c12` stands “inactive”; under `O=C(O)c1ccc(O)c2ncc(N3CCOCC3)cc12`, “inactive”; under `CN[C@@H]1[C@@H](O)[C@@H](O[C@@H]2[C@@H](O)[C@H](O[C@H]3O[C@H](CN)[C@@H](O)[C@H](O)[C@@H]3O)[C@@H](N)C[C@@H]2NC(=O)[C@@H](O)CN)OC[C@]1(C)O`, “inactive”.
As to `CN(C(Cc1ccc(OS(=O)(=O)c2cccc3cnccc23)cc1)C(=O)N1CCN(c2ccccc2)CC1)S(=O)(=O)c1cccc2cnccc12` (stereo not given), the Potency was 11.9 µM (active).
In the case of `C[C@H]1COC2=C1C(=O)C(=O)c1c2ccc2c1CCCC2(C)C`, the Potency result was “inactive”.
`N#CC1(c2cccc(C(=O)Nc3cc(Oc4ccc5nc(NC(=O)C6CC6)sc5n4)ccc3F)c2Cl)CC1`: the Potency result is “inactive”.
In the case of `Nc1ncnc2c1c(-c1cccc(OCc3ccccc3)c1)cn2C1CC(CN2CCC2)C1` (stereo not given) it was “inactive”; in that of `O=C1CCCC(=O)C1C(=O)c1ccc(C(F)(F)F)cc1[N+](=O)[O-]`, “inactive”; in that of `CC(C)(F)C[C@H](N[C@@H](c1ccc(-c2ccc(S(C)(=O)=O)cc2)cc1)C(F)(F)F)C(=O)NC1(C#N)CC1`, “inactive”.
Turning to `CC(C)Oc1cc(Nc2nc(N[C@@H](C)c3ccc(F)cn3)ncc2Cl)[nH]n1`, the Potency result was “inactive”.
For the compound `CCOC(=O)N1CCN([N+]([O-])=NOc2cc(ON=[N+]([O-])N3CCN(C(=O)OCC)CC3)c([N+](=O)[O-])cc2[N+](=O)[O-])CC1`, the Potency result is “inactive”.
In the case of `C[C@@H](N)c1ccc(C(=O)Nc2ccnc3[nH]ccc23)cc1`, the Potency entry is “inactive”.
As to `CCC[C@H](N[C@@H](C)C(=O)N1[C@@H]2CCCC[C@H]2C[C@H]1C(=O)O)C(=O)OCC`, the Potency result was “inactive”.
For `Cn1cc(-c2ccc3nnc(Sc4ccc5ncccc5c4)n3n2)cn1`, the Potency result is “inactive”.
